Data published in the supplement of paper PMC10849652.
Of roughly 7,900 targets only a part is listed; those with a hit were picked by preference. About 0.6% of all pairs of compound and target were hits.

Compound: COc1cc2nc(-c3cc(F)ccc3O)nc(N[C@@H]3CNC[C@H]3C(C)(C)O)c2cc1OC
Test: log2 fold change, soluble protein after heating vs DMSO (PISA); higher = thermal stabilisation; K562 cells, 10 uM, 30 min; active = over 0.2 and 3.5 SD of the protein, either way, in both replicates (recomputed)
Procedure, shortened: (§1)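 K562 cells at 2×10^6 cells/mL were treated with 10 μM compound for 30 min. Aliquots were heated for 3 min across 48°C-58°C, pooled, and extracted in PBS with 0.5% NP-40 at 4°C; soluble protein was the supernatant after 21,000xg for 90 min. Soluble protein was quantified by TMTpro 16plex LC-MS/MS with channel sums equalised, and reported as log2 fold change in thermal stability against DMSO controls, with values from duplicates.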

Sequence of UniProt O43164 (O43164 whole entry, looked up): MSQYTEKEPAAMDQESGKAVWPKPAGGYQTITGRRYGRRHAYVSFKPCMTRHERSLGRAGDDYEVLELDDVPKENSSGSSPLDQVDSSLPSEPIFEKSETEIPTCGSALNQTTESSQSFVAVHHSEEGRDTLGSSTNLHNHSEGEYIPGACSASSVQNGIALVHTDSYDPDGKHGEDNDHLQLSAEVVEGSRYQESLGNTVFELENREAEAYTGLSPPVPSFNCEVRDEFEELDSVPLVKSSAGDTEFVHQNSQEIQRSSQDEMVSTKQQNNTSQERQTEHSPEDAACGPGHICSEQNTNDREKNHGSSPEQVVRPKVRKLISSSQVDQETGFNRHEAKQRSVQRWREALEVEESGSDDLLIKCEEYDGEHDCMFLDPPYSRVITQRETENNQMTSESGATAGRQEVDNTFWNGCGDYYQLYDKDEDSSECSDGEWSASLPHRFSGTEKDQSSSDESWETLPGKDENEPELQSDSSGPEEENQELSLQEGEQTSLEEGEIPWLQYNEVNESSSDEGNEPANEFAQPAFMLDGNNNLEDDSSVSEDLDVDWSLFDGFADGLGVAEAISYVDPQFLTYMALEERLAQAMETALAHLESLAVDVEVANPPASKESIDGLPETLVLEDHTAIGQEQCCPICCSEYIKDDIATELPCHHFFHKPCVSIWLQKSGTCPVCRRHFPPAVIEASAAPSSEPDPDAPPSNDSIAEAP
Sequence of UniProt Q99575 (Q99575 whole entry, looked up): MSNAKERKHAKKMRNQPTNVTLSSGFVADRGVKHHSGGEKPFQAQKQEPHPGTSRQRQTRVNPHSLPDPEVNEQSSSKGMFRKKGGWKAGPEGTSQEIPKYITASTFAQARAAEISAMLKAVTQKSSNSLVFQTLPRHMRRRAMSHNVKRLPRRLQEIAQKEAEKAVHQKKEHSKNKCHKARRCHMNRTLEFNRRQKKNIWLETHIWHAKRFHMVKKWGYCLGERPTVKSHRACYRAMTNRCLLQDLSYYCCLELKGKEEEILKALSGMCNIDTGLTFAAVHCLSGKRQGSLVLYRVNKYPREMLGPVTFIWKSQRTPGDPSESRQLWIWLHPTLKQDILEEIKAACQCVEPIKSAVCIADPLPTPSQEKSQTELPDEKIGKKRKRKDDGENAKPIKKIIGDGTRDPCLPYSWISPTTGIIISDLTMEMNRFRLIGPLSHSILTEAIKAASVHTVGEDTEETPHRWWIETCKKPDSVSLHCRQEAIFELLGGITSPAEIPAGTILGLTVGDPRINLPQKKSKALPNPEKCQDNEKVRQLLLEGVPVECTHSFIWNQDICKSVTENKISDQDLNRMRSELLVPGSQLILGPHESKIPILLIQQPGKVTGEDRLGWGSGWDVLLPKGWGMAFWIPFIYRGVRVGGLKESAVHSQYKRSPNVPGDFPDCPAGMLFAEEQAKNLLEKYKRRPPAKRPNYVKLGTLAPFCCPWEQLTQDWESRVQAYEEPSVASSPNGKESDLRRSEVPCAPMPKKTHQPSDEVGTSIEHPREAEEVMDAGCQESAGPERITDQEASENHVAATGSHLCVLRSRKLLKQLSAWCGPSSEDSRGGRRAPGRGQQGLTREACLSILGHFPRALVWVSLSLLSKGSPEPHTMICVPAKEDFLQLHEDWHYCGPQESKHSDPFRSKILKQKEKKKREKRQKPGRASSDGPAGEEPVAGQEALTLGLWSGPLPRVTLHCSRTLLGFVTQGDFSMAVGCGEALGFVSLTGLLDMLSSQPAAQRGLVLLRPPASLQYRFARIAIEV
Sequence of UniProt P62333 (P62333 whole entry, looked up): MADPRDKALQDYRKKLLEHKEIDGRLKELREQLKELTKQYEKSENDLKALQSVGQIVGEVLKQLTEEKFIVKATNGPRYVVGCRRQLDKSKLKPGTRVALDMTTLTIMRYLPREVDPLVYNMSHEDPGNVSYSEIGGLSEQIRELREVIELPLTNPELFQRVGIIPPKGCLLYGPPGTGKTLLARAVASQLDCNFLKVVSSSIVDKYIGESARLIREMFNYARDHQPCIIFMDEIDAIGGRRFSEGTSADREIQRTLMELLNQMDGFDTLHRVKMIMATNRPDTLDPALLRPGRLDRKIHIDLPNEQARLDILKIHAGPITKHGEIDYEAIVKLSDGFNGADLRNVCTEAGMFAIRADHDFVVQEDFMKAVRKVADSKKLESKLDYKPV
Sequence of UniProt Q9UG56 (Q9UG56 whole entry, looked up): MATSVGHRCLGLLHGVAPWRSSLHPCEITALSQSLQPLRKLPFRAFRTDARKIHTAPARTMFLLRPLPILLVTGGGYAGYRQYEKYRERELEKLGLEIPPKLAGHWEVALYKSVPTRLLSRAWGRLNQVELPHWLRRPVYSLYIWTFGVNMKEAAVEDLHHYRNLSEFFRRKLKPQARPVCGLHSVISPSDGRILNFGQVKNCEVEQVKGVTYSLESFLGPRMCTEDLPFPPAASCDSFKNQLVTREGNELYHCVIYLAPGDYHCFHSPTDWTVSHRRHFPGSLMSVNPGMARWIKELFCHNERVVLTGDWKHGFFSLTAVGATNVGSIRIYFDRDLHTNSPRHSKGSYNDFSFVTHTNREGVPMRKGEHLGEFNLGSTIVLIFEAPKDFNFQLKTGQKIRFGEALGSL
Sequence of UniProt Q9NW08 (Q9NW08 whole entry, looked up): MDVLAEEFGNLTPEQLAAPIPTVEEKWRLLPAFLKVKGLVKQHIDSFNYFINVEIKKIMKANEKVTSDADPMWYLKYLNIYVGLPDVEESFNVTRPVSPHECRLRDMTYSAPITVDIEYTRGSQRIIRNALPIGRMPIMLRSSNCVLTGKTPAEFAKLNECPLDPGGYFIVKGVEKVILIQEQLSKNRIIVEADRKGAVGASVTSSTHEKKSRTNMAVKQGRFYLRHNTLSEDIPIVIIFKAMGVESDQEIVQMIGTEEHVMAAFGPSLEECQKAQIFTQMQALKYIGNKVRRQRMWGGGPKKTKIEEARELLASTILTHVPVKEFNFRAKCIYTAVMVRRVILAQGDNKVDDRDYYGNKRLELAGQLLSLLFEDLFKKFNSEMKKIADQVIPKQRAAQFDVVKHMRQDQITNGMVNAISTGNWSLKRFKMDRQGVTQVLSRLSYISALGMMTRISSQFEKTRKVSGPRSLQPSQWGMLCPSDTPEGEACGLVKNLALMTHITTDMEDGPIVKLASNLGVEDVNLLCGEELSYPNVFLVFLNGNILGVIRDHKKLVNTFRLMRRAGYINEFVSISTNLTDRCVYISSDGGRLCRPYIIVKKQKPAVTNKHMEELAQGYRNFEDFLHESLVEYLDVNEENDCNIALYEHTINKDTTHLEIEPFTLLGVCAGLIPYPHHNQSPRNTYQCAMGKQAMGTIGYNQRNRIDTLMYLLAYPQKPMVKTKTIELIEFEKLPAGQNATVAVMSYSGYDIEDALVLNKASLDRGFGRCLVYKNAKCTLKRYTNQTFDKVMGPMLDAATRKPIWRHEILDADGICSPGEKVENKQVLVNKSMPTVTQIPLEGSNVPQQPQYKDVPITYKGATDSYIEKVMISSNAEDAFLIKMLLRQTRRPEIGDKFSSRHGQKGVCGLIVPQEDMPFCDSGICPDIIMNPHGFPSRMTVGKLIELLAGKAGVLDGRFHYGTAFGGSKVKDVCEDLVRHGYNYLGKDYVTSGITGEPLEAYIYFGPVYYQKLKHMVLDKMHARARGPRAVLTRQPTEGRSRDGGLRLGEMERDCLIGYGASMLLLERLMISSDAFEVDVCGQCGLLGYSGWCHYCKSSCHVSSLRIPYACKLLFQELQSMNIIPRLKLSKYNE
Sequence of UniProt Q16537 (Q16537 whole entry, looked up): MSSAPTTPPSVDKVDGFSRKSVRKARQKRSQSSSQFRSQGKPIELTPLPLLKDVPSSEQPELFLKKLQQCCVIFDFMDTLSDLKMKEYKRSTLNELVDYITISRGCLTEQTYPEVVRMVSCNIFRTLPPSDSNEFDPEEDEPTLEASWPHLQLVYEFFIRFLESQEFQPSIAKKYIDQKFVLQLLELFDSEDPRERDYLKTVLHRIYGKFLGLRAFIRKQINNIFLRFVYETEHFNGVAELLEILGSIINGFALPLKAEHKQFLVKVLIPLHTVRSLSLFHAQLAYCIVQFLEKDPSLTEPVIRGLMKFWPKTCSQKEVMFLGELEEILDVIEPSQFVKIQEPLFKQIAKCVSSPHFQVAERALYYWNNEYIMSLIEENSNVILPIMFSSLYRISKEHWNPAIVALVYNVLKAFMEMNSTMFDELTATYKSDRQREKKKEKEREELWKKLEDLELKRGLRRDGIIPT
Sequence of UniProt O75340 (O75340 whole entry, looked up): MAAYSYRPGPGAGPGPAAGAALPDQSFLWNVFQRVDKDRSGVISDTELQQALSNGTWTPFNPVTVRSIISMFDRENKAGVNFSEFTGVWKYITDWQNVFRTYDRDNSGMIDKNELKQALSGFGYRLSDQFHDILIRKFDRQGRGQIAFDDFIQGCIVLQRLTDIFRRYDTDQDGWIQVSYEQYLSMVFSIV
Sequence of UniProt O95453 (O95453 whole entry, looked up): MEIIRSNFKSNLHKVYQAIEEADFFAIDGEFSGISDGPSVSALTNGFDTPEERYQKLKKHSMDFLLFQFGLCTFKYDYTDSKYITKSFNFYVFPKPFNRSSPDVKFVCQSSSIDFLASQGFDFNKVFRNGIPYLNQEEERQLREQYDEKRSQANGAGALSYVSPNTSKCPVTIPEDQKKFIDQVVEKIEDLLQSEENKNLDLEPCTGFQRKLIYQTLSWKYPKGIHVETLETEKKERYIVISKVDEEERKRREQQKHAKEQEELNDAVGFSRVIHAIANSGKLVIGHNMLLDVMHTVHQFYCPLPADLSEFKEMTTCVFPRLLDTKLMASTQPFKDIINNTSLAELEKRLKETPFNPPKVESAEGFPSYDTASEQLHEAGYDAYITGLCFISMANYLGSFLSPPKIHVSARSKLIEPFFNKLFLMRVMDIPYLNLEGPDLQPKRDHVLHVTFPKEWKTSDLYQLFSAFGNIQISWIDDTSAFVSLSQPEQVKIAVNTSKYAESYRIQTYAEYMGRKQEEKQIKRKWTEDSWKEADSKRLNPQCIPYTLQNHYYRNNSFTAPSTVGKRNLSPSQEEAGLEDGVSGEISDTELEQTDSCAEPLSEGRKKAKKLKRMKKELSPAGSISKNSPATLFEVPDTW

log2 fold change, inactive:
PDCD6 (UniProt O75340) 0.047
PRKAR1B (UniProt P31321) 0.027
PPP4R3B (UniProt Q5MIZ7) 0
PUF60 (UniProt Q9UHX1) -0.028
PISD (UniProt Q9UG56) 0.148
PJA2 (UniProt O43164) 0.024
PECAM1 (UniProt P16284) 0.025
PTTG1 (UniProt O95997) -0.156
PIK3C3 (UniProt Q8NEB9) 0.172
PARN (UniProt O95453) 0.051
POMP (UniProt Q9Y244) -0.016
POLR3K (UniProt Q9Y2Y1) 0.01
PPT1 (UniProt P50897) -0.041
PTDSS1 (UniProt P48651) -0.071
PPT2 isoform 3 (UniProt Q9UMR5) -0.029
PIK3R1 (UniProt P27986) 0.054
PIR (UniProt O00625) 0.085
PRKCB isoform 2 (UniProt P05771) 0.035
POP1 (UniProt Q99575) -0.109
PLBD1 (UniProt Q6P4A8) -0.016
PEX7 (UniProt O00628) -0.09
PSMC6 (UniProt P62333) -0.024
PDCD2L (UniProt Q9BRP1) 0
PRKCA (UniProt P17252) 0.057
PPP2R5E (UniProt Q16537) 0.205
PRPF38A (UniProt Q8NAV1) 0.041
PNPLA8 (UniProt Q9NP80) -0.125
PSMB4 (UniProt P28070) -0.074
PHKA1 (UniProt P46020) 0.265
PKN1 isoform 2 (UniProt Q16512) -0.217
PEX16 isoform 2 (UniProt Q9Y5Y5) -0.227
PELO (UniProt Q9BRX2) 0.053
PSMC2 (UniProt P35998) -0.034
PCNT (UniProt O95613) 0.055
PELP1 (UniProt Q8IZL8) -0.033
PI4K2A (UniProt Q9BTU6) -0.015
POLR3B (UniProt Q9NW08) 0.08

Compound: COc1cc2ncnc(Nc3ccc(F)c(Cl)c3)c2cc1OCCCN1CCOCC1 [gefitinib]
Test: as above
Procedure, shortened: as §1

log2 fold change, inactive:
PDCD6 (UniProt O75340) -0.021
PRKAR1B (UniProt P31321) 0.051
PPP4R3B (UniProt Q5MIZ7) -0.034
PUF60 (UniProt Q9UHX1) 0.014
PISD (UniProt Q9UG56) 0.008
PJA2 (UniProt O43164) -0.016
PECAM1 (UniProt P16284) 0.02
PTTG1 (UniProt O95997) -0.048
PIK3C3 (UniProt Q8NEB9) 0.062
PARN (UniProt O95453) -0.009
POMP (UniProt Q9Y244) 0.076
POLR3K (UniProt Q9Y2Y1) -0.023
PPT1 (UniProt P50897) -0.03
PTDSS1 (UniProt P48651) 0.041
PPT2 isoform 3 (UniProt Q9UMR5) -0.004
PIK3R1 (UniProt P27986) 0.045
PIR (UniProt O00625) 0.061
PRKCB isoform 2 (UniProt P05771) 0.001
POP1 (UniProt Q99575) 0.012
PLBD1 (UniProt Q6P4A8) 0.019
PEX7 (UniProt O00628) -0.003
PSMC6 (UniProt P62333) -0.038
PDCD2L (UniProt Q9BRP1) -0.09
PRKCA (UniProt P17252) -0.002
PPP2R5E (UniProt Q16537) 0.002
PRPF38A (UniProt Q8NAV1) 0.009
PNPLA8 (UniProt Q9NP80) 0.032
PSMB4 (UniProt P28070) -0.038
PHKA1 (UniProt P46020) -0.017
PKN1 isoform 2 (UniProt Q16512) 0.001
PEX16 isoform 2 (UniProt Q9Y5Y5) -0.021
PELO (UniProt Q9BRX2) 0.009
PSMC2 (UniProt P35998) -0.051
PCNT (UniProt O95613) 0.085
PELP1 (UniProt Q8IZL8) -0.002
PI4K2A (UniProt Q9BTU6) -0.027
POLR3B (UniProt Q9NW08) 0.105
